In PubChem BioAssay AID2057 (The Scripps Research Institute Molecular Screening Center, 2009):
Out of some 320,000 compounds screened, about 2,100 (0.66%) were called active. The sample holds actives, similar compounds and a random draw of the others, so the mix is not that of the screen. Values without a mark were called inactive.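 Rule for the calls: active = inhibition above the mean inhibition of all tested compounds plus 3 SD, set per campaign (cut at about 40% in these data); inactive = the rest.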

Each molecule was assayed against Induced myeloid leukemia cell differentiation protein Mcl-1 (Homo sapiens) (UniProt Q07820) (assay: MCL1-BIM peptide interaction disruptors – biochemical, fluorescence polarization, primary screen (AID 2057;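 note: 0% = DMSO wells and 100% = unlabeled Bim-BH3 peptide control; higher means more loss of mP so more displacement of Bim peptide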)). Details: GST-MCL1 / FITC-Bim-BH3 fluorescence polarization; at 10.9 µM; stronger effect = higher value.
Chain of Induced myeloid leukemia cell differentiation protein Mcl-1 (Homo sapiens) (Q07820 whole entry, looked up): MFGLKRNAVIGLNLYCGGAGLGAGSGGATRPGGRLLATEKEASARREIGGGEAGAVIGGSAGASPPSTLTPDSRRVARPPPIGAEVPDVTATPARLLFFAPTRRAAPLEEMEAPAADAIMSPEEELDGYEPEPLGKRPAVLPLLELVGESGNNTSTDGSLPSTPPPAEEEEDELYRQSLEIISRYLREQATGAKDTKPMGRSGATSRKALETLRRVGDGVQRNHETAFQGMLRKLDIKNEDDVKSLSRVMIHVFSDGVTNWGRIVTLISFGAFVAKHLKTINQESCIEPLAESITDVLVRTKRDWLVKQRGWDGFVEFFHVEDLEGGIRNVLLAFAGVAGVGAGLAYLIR

| Structure (SMILES) | inhibition |
| --- | --- |
| COc1ccc(N2C(=O)/C(=C/c3ccco3)C(=O)NC2=S)cc1 | 53.9% (active) |
| O=C1NC(=O)N(c2ccccc2)C(=O)/C1=C/c1ccc([N+](=O)[O-])s1 | 44.1% (active) |
| O=C(CCC(=O)N1C[C@H]2C[C@@H](C1)c1cccc(=O)n1C2)NCc1ccccc1C(F)(F)F | 2.96% |
| C=CCN1C(=O)C2(C(C(=O)OCC)=C(N)Oc3c2c(=O)oc2ccccc32)c2ccccc21 (stereo not given) | 1.78% |
| Cc1cc(/C=C2/C(=O)NC(=O)N(Cc3ccco3)C2=O)c(C)n1-c1ccc(C(=O)O)cc1 | -11.8% |
| CCOP(=S)(OCC)SCOC(=O)NCC(=O)OC | 6.09% |
| COc1ccc(CN2C(=O)NC(=O)/C(=C\c3ccc(OC)c(OC)c3OC)C2=O)cc1 | -3.16% |
| CN(c1ccccc1)c1ccc([N+](=O)[O-])c2nonc12 | -24.9% |
| COc1cccc(OC)c1C(=O)NC(=S)N1C[C@H]2C[C@H](C1)c1cccc(=O)n1C2 | 9.55% |
| Cc1cccc(OP(=O)(Oc2cccc(C)c2)OC(c2ccccc2)C(F)(F)F)c1 (stereo not given) | 2.04% |
| Cc1ccccc1N1C(=O)NC(=O)/C(=C\c2cc(C)n(C)c2C)C1=O | 1.23% |
| CCN(CC)C(=O)Oc1ccc(NC(=O)N2CCOCC2)cc1 | 3.93% |
| COc1cccc(N2C(=O)NC(=O)/C(=C\c3cn(C)c4ccccc34)C2=O)c1 | 55% (active) |
| Cc1c(C(=O)O)cccc1-n1c(C)cc(/C=C2\C(=O)NC(=O)N(c3ccc4c(c3)OCO4)C2=O)c1C | 2.52% |
| Cc1ccc(C)c(NC2=NCCCS2)c1 | 0.88% |
